For some of these results: Potency and affinity values are given separately. This is one part of the list. Activity calls are given as the source filed them.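 The calls were made as follows, unless noted: active = current rise at least 3 SD above the untreated control mean in each of two repeat wells; inactive = the rest.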
Tests used:
[1] = system: TRPC4 beta (transient receptor potential cation channel C4), mouse; assay: activators of mouse TRPC4 channel, confirmation, cell-based, Fluo4 calcium, HEK293 TRPC4beta/mu-opioid, duplicates, 10 µM (AID 2426;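 active = fluorescence ratio normalized to control raised more than 50% in primary screen plus both repeat runs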;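 also: percent rise of integrated ratio over buffer wells lacking compound which define 0%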); details: Fluo4 calcium fluorescence, at 10 µM; stronger effect = higher value
[2] = system: transient receptor potential cation channel C4 beta (TRPC4), mouse; assay: activators of mouse TRPC4 channel, confirmation, cell-based, second round, Fluo4, HEK293 TRPC4beta/mu-opioid, 1 µM (AID 2461;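 active = primary screen active and over 50% activation in each of two duplicate runs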;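 as to activation: 0% = wells without test compound as baseline of integrated fluorescence ratio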); details: Fluo4 calcium fluorescence, at 1 µM; stronger effect = higher value
[3] = system: TRPC4 (transient receptor potential cation channel C4 beta), mouse; assay: positive allosteric modulators of mouse TRPC4, confirmation, cell-based, second round, Fluo-4, HEK293 TRPC4beta/mu-opioid, 1 µM (AID 2554;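 active = primary screen hit whose fluorescence ratio, in both repeats, exceeds the weak agonist control mean by 3 SD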); details: DAMGO EC20, Fluo-4 calcium flux, at 1 µM; stronger effect = higher value
[4] = system: TRPC4 beta (transient receptor potential cation channel C4), mouse; assay: positive allosteric modulators of mouse TRPC4, confirmation, cell-based, Fluo-4, HEK293 TRPC4beta/mu-opioid (AID 2555;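 active = primary screen hit whose calcium fluorescence ratio, in both repeats, exceeds the weak agonist control mean by 3 SD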); details: DAMGO EC20, Fluo-4 calcium flux, at 10 µM; stronger effect = higher value
[5] = biological target: Short transient receptor potential channel 4 (Mus musculus) (UniProt Q9QUQ5); assay: inhibitors of mouse TRPC4 channel, confirmation, cell-based, Fluo4, HEK293 TRPC4beta/mu-opioid (AID 2636;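 active = calcium signal cut by more than 3 SD below the full-agonist control yet still positive, in both repeats and the earlier primary screen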); details: DAMGO, Fluo4 calcium flux, at 10 µM; stronger effect = higher value
[6] = biological target: Short transient receptor potential channel 4 (Mus musculus) (UniProt Q9QUQ5); assay: inhibitors of mouse TRPC4 channel, confirmation, cell-based, second round, Fluo4, HEK293 TRPC4beta/mu-opioid, 1 µM (AID 2637;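 active = calcium signal ratio cut to more than 3 SD under the fully stimulated control mean yet still positive, in both repeats and the primary screen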); details: Fluo4 calcium flux, DAMGO, at 1 µM; stronger effect = higher value
[7] = biological target: Short transient receptor potential channel 4 (Mus musculus) (UniProt Q9QUQ5); assay: TRPC4 positive allosteric modulators, dose response, cell-based, HEK293 TRPC4/mu-opioid, Fluo-4 calcium, EC20 DAMGO (AID 434941;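 active = earlier screen potentiator hit that boosts the TRPC4 ion channel at some dose, with a dose response; inactive = no potentiation, no dose response, or not a prior hit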;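 also: calcium entry triggered by an EC20 dose of DAMGO at the co-expressed mu-opioid receptor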)
[8] = biological target: Short transient receptor potential channel 4 (Mus musculus) (UniProt Q9QUQ5); assay: mouse TRPC4 channel inhibitors, dose response, cell-based, HEK293 TRPC4/mu-opioid, Fluo-4 calcium (AID 434942;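 active = primary screen inhibitor hit that blocks the TRPC4 channel at some tested dose, yielding a dose curve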)
[9] = biological target: Short transient receptor potential channel 6 (Mus musculus) (UniProt Q61143); assay: inhibition of mouse TRPC6 channel, confirmation, selectivity assay for TRPC4 inhibitor project, cell-based, HEK293, membrane potential dye, duplicate (AID 434948;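 active = active in primary screen and both duplicates, each dropping signal beyond three positive-control SD with fluorescence still positive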); details: HEK293 TRPC6, membrane potential dye fluorescence, at 10 µM; inhibition: stronger effect = higher value, stimulated with maximal-effect acetylcholine unless noted; outcome: stimulated with maximal-effect acetylcholine unless noted
[10] = biological target: Short transient receptor potential channel 6 (Mus musculus) (UniProt Q61143); assay: activation of mouse TRPC6 channel, confirmation, selectivity assay for TRPC4 activator project, cell-based, HEK293, membrane potential dye, duplicate (AID 434950;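 active = membrane potential signal rise above negative control mean plus 3 SD in both duplicates, also active in the earlier TRPC4 screen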;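 as to activation: 0% = buffer only wells and 100% = acetylcholine maximal-effect wells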); details: HEK293 TRPC6, membrane potential fluorescence, at 10 µM; stronger effect = higher value
[11] = biological target: Short transient receptor potential channel 6 (Mus musculus) (UniProt Q61143); assay: TRPC6 potentiation by TRPC4 potentiator hits, confirmation, selectivity assay for TRPC4 potentiator project, HEK293 cells, membrane potential dye, duplicate (AID 434952;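 active = compound raising the membrane signal above positive-control mean plus 3 SD in both repeats, and a primary screen hit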); details: HEK293 TRPC6, membrane potential dye fluorescence, at 10 µM; maximal acetylcholine added after compound unless noted
[12] = biological target: Short transient receptor potential channel 4 (Mus musculus) (UniProt Q9QUQ5); assay: calcium flux activators in TRPC4/5HT1a cells, counter-screen for TRPC4 activator project, cell-based, second counter screen, HEK293 TRPC4/5HT1a, Fluo-4 (AID 434977;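 active = calcium signal rise above buffer-control mean plus 5 SD in both duplicates, and also a hit in the primary screen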;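 as to activation: plate controls were assay buffer for no effect and maximal serotonin response for full effect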); details: Fluo-4 calcium flux, at 10 µM; stronger effect = higher value
[13] = calcium flux inhibitors in TRPC4/5HT1a cells, confirmation, counter-screen for TRPC4 inhibitor project, cell-based, second counter screen, HEK293 TRPC4/5HT1a, Fluo-4 (AID 434978;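 active = primary screen active whose calcium signal fell more than 3 SD beyond the full-serotonin control mean in both duplicate plates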;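 also: serotonin given first at submaximal then at maximal dose after compound preincubation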); details: Fluo-4 calcium flux, at 10 µM; inhibition: stronger effect = higher value, serotonin added to trigger calcium flux unless noted; outcome: serotonin added to trigger calcium flux unless noted
[14] = system: TRPC4 (mouse), co-expressed with 5HT1a in HEK293; assay: calcium flux potentiators in TRPC4/5HT1a cells, confirmation, counter-screen for TRPC4 potentiator project, cell-based, second counter screen, HEK293 TRPC4/5HT1a, Fluo-4 (AID 434979;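 active = signal rise over 3 SD above mean of control wells given weak agonist, in both repeats and first screen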); details: Fluo-4 calcium flux, at 10 µM; outcome: serotonin added at its EC20 dose unless noted; potentiation: stronger effect = higher value, serotonin added at its EC20 dose unless noted
[15] = calcium flux activation in mu-opioid HEK293 cells, confirmation, counter-screen for TRPC4 activator project, cell-based, HEK293 mu-opioid receptor line (AID 449723;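 active = hit in primary screen, with calcium signal over 5 SD above buffer well mean in both duplicates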;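 also: counter screen cells carry the mu-opioid receptor alone and lack TRPC4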); details: Fluo-4 calcium fluorescence, at 10 µM; stronger effect = higher value
[16] = calcium flux enhancement in mu-opioid HEK293 cells, confirmation, counter-screen for TRPC4 allosteric potentiator project, cell-based, HEK293 mu-opioid receptor line (AID 449724;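 active = calcium signal rise more than 3 SD above the low-dose agonist control mean, in both duplicate plates and the primary screen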); details: Fluo-4 calcium flux, at 10 µM; compound added before EC20 DAMGO stimulus unless noted
[17] = biological target: Short transient receptor potential channel 4 (Mus musculus) (UniProt Q9QUQ5); assay: mouse TRPC4 membrane potential modulation by TRPC6 hits, confirmation, selectivity assay for TRPC6 inhibitor project, cell-based, second specificity screen, HEK293 TRPC4/mu-opioid (AID 2776;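 active = compounds whose fluorescence signal differed from control wells by over 3 SD, either direction, in both duplicate plates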); details: HEK293 TRPC4/MOR, membrane potential dye fluorescence; at 10 µM; stronger effect = higher value; channel activated by saturating DAMGO dose
[18] = system: transient receptor potential cation channel C4 (TRPC4), mouse; assay: mouse TRPC4 modulation by TRPC6 hits, confirmation, selectivity assay for TRPC6 inhibitor project, cell-based, HEK293 TRPC4/mu-opioid, membrane potential dye (AID 2777;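 active = rise or fall in signal beyond 3 SD of buffer-only wells in both replicate plates, either sign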;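 also: integrated kinetic ratio of fluorescence range over baseline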); details: membrane potential fluorescence, at 10 µM
[19] = nonspecific membrane potential effects, parental HEK293, confirmation, counter-screen for TRPC6 inhibitor project, cell-based, second counter screen (AID 2779;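 active = membrane potential signal moving either way by over 3 SD of the maximum-effect control, in both duplicate plates, meaning non-specific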); details: parental HEK293 membrane potential dye fluorescence; at 10 µM; maximal acetylcholine challenge after compound addition
[20] = membrane potential modulation in parental HEK293, confirmation, counter-screen for TRPC6 inhibitor project, cell-based (AID 2780;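 active = membrane potential signal shifting up or down by more than 3 SD of buffer-only wells, on both duplicate plates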;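 also: plate controls were buffer EC0 wells for no effect and acetylcholine ECmax wells for full effect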); details: parental HEK293 membrane potential dye fluorescence; at 10 µM
[21] = biological target: Short transient receptor potential channel 6 (Mus musculus) (UniProt Q61143); assay: mouse TRPC6 channel inhibitors, confirmation, HEK293 cells, membrane potential dye, duplicate (AID 488960;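 active = fluorescence ratio falls more than 5 SD below the full-stimulation control mean, in both duplicate runs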;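 also: integrated fluorescence ratio of peak minus minimum over baseline after agonist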); details: ACh-evoked depolarization, at 10 µM; stronger effect = higher value
[22] = biological target: Short transient receptor potential channel 6 (Mus musculus) (UniProt Q61143); assay: mouse TRPC6 channel activators, confirmation, HEK293 cells, membrane potential dye, duplicate (AID 488961;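 active = ratio signal rise beyond 5 SD above unstimulated control wells' mean, seen in both duplicate runs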); details: HEK293-TRPC6 membrane potential dye fluorescence, FDSS; at 10 µM
[23] = thallium flux activation in parental CHO cells, counter-screen for KCNQ1 potentiator project (AID 493006;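 active = duplicate-averaged activation above buffer control mean plus 5 SD of those controls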;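 as to activation: fluorescence ratio of max minus min over baseline after K+ and Tl+ depolarization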); details: parental CHO-K1 cells, FluxOR thallium flux, at 10 µM; stronger effect = higher value
[24] = biological target: Potassium voltage-gated channel subfamily KQT member 1 (Homo sapiens) (UniProt P51787); assay: KCNQ1 potassium channel potentiators, confirmation, FluxOR thallium flux, CHO cells, duplicates (AID 493007;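 active = potentiation averaged over duplicate wells exceeding buffer-only control mean by more than 3 SD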;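 as to outcome: cells depolarized by a potassium plus thallium sulfate stimulus after compound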;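 as to potentiation: 0% = buffer-only wells and 100% = R-L3 activator control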); details: KCNQ1 cell line, FluxOR thallium flux fluorescence, at 10 µM; stronger effect = higher value, % of reference activator effect, buffer zero
[25] = biological target: Potassium voltage-gated channel subfamily KQT member 2 (Rattus norvegicus) (UniProt O88943); assay: rat KCNQ2 channel potentiation, selectivity assay for KCNQ1 potentiator project, KCNQ2-CHO-K1 cells (AID 493009;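 active = mean duplicate potentiation above the buffer control mean plus 5 SD of buffer wells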;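 also: assay conditions were tuned for KCNQ1 rather than KCNQ2 modulators; signal is max minus min fluorescence divided by baseline after thallium stimulus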); details: FluxOR thallium flux fluorescence, at 10 µM; stronger effect = higher value, scaled: buffer 0, activator control 100
[26] = biological target: Potassium voltage-gated channel subfamily KQT member 1 (Homo sapiens) (UniProt P51787); assay: KCNQ1 channel current potentiators, confirmation, orthogonal assay for KCNQ1 potentiator project, IonWorks patch clamp, KCNQ1-CHO cells (AID 493184); details: automated patch clamp current, at 10 µM
[27] = parental HEK293 membrane potential modulation, confirmation, counter-screen for TRPC6 modulator project, cell-based (AID 488924;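 active = membrane potential signal moves up or down beyond 5 SD from buffer-only wells, on both duplicate plates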); details: parental HEK293, membrane potential dye fluorescence; at 10 µM
[28] = modulation of acetylcholine-evoked membrane potential, parental HEK293, confirmation, counter-screen for TRPC6 modulator project, cell-based, second counter-screen, membrane potential dye (AID 488926;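 active = membrane potential signal drops by more than 5 SD from the mean control signal, in both duplicate plates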;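 also: plate controls were acetylcholine ECmax control wells for no effect and buffer only wells for full effect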); details: parental HEK293, membrane potential dye fluorescence, at 10 µM, after compound, maximal acetylcholine stimulation; stronger effect = higher value
[29] = system: Transient receptor potential cation channel subfamily C member 4 (mouse); assay: TRPC4 modulation by TRPC6 hit compounds, confirmation, selectivity assay for TRPC6 modulator project, cell-based, HEK293 TRPC4/mu-opioid, membrane potential dye, mouse (AID 488927;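 active = membrane potential signal moved up or down beyond 5 SD of buffer control wells, in both duplicate plates, actives on both sides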); details: membrane potential fluorescence, at 10 µM
[30] = system: TRPC4 (transient receptor potential cation channel C4), mouse; assay: TRPC4 inhibition by TRPC6 hit compounds, confirmation, selectivity assay for TRPC6 modulator project, cell-based, second screen, HEK293 TRPC4/mu-opioid, membrane potential dye (AID 488928;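 active = drop in membrane potential signal beyond 5 SD of the control wells in both duplicate plates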;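 also: TRPC4 counter screen for TRPC6 hits run under conditions tuned for TRPC6 not TRPC4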); details: membrane potential dye fluorescence, at 10 µM, stimulated with maximal-effect DAMGO; stronger effect = higher value

Short transient receptor potential channel 4 (Mus musculus), sequence (Q9QUQ5 whole entry, looked up): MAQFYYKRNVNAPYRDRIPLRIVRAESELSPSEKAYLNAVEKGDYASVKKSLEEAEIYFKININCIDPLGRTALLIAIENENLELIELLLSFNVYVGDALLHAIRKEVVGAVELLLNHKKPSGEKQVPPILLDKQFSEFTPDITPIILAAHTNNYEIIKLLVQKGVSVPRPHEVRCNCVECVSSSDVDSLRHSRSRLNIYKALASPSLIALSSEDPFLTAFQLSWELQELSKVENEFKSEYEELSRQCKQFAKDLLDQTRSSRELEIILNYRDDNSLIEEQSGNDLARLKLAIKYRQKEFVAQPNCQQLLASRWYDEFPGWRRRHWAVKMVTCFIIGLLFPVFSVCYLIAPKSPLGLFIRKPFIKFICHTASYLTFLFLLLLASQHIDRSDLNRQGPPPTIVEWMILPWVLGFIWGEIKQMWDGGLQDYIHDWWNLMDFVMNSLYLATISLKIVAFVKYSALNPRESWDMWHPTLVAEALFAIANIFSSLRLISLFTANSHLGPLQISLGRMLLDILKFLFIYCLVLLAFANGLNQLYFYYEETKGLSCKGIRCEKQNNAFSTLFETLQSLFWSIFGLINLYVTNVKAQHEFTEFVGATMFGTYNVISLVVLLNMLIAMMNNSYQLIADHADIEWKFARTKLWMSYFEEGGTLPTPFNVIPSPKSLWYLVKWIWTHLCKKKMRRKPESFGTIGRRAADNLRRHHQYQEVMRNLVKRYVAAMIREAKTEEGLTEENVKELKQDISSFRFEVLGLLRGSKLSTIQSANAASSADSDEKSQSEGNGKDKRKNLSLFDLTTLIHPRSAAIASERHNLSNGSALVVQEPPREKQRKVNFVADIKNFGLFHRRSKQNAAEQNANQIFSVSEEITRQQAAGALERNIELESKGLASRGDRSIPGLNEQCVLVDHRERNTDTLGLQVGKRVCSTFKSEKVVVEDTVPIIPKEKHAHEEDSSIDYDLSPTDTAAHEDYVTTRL
Potassium voltage-gated channel subfamily KQT member 1 (Homo sapiens), sequence (P51787 whole entry, looked up): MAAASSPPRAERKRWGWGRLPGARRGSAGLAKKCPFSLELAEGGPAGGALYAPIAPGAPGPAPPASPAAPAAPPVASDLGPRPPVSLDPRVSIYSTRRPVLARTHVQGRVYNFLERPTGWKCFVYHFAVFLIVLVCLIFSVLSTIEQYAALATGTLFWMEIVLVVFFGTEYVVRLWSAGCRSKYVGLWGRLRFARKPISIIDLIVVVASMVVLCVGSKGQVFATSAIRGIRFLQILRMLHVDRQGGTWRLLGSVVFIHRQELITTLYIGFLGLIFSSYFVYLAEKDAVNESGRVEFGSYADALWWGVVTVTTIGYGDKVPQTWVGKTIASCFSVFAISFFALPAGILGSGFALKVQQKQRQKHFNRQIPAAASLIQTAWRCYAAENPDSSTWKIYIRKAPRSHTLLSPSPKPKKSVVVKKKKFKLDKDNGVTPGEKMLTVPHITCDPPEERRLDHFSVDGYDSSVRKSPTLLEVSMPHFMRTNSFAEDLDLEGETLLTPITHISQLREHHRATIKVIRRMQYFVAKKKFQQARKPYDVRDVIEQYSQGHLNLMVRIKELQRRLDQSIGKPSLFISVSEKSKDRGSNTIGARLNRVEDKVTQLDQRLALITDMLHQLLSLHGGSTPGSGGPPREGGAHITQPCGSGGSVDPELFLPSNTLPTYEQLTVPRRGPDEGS
Potassium voltage-gated channel subfamily KQT member 2 (Rattus norvegicus), sequence (O88943 whole entry, looked up): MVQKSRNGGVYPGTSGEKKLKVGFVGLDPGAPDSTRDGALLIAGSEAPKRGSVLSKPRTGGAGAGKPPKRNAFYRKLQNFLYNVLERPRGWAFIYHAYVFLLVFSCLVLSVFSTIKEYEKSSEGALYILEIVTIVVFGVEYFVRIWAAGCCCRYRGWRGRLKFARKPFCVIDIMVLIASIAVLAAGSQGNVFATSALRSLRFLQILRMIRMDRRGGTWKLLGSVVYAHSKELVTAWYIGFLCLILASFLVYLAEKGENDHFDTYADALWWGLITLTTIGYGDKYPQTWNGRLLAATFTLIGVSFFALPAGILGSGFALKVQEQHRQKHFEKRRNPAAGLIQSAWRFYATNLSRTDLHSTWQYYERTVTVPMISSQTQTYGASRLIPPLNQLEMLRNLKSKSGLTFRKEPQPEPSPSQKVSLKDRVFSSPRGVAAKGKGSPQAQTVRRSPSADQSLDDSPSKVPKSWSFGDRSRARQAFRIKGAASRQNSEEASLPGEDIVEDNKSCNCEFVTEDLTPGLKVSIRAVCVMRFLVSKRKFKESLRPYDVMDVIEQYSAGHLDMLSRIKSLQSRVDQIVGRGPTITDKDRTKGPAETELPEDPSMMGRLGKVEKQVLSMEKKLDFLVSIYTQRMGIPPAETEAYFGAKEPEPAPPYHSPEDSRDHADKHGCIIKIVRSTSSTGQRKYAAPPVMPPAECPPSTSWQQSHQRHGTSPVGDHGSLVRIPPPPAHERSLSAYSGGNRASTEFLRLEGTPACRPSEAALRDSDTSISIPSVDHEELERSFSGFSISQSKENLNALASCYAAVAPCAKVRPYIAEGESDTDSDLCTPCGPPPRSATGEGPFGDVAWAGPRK
Short transient receptor potential channel 6 (Mus musculus), sequence (Q61143 whole entry, looked up): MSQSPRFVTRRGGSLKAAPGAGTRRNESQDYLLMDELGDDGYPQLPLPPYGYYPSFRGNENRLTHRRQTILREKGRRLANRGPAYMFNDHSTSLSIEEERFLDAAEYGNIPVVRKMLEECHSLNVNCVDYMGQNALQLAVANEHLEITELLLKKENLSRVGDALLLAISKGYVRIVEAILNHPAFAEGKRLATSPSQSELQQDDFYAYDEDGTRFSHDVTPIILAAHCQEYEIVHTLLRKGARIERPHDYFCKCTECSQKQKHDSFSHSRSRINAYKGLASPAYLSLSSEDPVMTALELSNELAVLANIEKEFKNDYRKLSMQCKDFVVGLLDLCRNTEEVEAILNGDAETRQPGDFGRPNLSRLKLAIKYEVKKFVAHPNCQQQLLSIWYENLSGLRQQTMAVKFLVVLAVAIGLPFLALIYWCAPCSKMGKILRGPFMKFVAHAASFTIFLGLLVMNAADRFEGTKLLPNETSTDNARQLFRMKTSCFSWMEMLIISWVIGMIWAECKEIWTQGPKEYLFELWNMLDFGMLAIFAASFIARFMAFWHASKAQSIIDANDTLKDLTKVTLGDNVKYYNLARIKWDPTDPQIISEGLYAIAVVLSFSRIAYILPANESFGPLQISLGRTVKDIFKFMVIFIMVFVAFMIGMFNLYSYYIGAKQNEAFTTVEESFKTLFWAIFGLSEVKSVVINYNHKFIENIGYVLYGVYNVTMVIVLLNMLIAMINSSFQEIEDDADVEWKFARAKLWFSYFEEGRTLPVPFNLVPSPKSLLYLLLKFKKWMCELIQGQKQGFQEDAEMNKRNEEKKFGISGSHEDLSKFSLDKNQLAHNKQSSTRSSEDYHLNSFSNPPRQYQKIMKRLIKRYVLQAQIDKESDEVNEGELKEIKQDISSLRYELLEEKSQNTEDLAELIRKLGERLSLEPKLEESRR

CCOC(=O)c1cc(C)n(CCc2cnc[nH]2)c1C
inactive: outcome [3] | outcome [4] | outcome [5] | outcome [6] | outcome [7] | outcome [8] | outcome [9] | outcome [11] | outcome [13] | outcome [14] | outcome [15] | outcome [16]
active: activation [1] 143% | activation [2] 89% | activation [10] 26% | activation [12] 76%

CCCCCCCCCCCCn1ccc(=N)cc1
inactive: outcome [19] | outcome [22]
active: inhibition [17] 66% | activity change, negative = inhibition [18] -9.73% | membrane potential signal change [20] -166% | inhibition [21] 56.1%

Cc1ccc(C[n+]2c(-c3ccc(C)cc3)cc(-c3ccc(C)cc3)cc2-c2ccc(C)cc2)cc1
active: activation [1] 152% | activation [12] 48.5% | activation [15] 19.8% | activation [23] 142% | potentiation [24] 124% | potentiation [25] 185%
inactive: outcome [2] | outcome [3] | outcome [4] | outcome [5] | outcome [6] | outcome [7] | outcome [8] | outcome [9] | outcome [10] | outcome [11] | outcome [13] | outcome [14] | outcome [16] | outcome [26]

CCOc1cc(CNCCc2c[nH]c3ccccc23)cc(Cl)c1OC
inactive: outcome [2] | outcome [3] | outcome [4] | outcome [5] | outcome [6] | outcome [7] | outcome [8] | outcome [9] | outcome [10] | outcome [11] | outcome [13] | outcome [14] | outcome [15] | outcome [16]
active: activation [1] 129% | activation [12] 65.6%

COc1ccc(C(CNC(=O)Cc2ccc(Cl)c(Cl)c2)N(C)C)cc1 (centres undefined)
inactive: outcome [3] | outcome [4] | outcome [5] | outcome [6] | outcome [7] | outcome [8] | outcome [9] | outcome [11] | outcome [12] | outcome [13] | outcome [14] | outcome [15] | outcome [16]
active: activation [1] 120% | activation [2] 95% | activation [10] 40.5%

CCN(CC)c1ccc(/C=C/[N+](=O)[O-])cc1
active: activation [1] 96% | activation [10] 906% | activation [12] 67.9% | activation [15] 113%
inactive: outcome [2] | outcome [3] | outcome [4] | outcome [5] | outcome [6] | outcome [7] | outcome [8] | outcome [9] | outcome [11] | outcome [13] | outcome [14] | outcome [16]

COc1cccc(CC(=O)N2CCN(Cc3cccc(Cl)c3)CC2)c1
inactive: outcome [23] | outcome [24] | outcome [25] | outcome [26]

CC1=CC(=Cc2sc3ccccc3[n+]2C)C=C(C)O1
active: inhibition [28] 131% | inhibition [21] 73%
inactive: outcome [27] | outcome [29] | outcome [30] | outcome [22]

O=[N+]([O-])c1ccc(N2CCCNCC2)c2ncccc12
inactive: outcome [3] | outcome [4] | outcome [5] | outcome [6] | outcome [7] | outcome [8] | outcome [9] | outcome [10] | outcome [11] | outcome [13] | outcome [14] | outcome [15] | outcome [16]
active: activation [1] 133% | activation [2] 139% | activation [12] 55.8%

COc1cc(-n2c(=S)[nH]c3ccccc3c2=O)c(Cl)cc1Cl
inactive: outcome [23] | outcome [24] | outcome [25] | outcome [26]

CN1CCN(c2cc(N3CCCC3)c([N+](=O)[O-])cc2F)CC1
inactive: outcome [23] | outcome [24] | outcome [25] | outcome [26]

Brc1ccc2c(c1)C(OC1CN3CCC1CC3)c1ccccc1CS2 (centres undefined)
inactive: outcome [23] | outcome [25] | outcome [26]
active: potentiation [24] 40.5%

COc1ccccc1N(CC(=O)NC1CCCC1)C(=O)c1cnn(C(C)C)c1
inactive: outcome [23] | outcome [24] | outcome [25] | outcome [26]

O=C1NC(=O)N(Cc2ccc(F)cc2)C(=O)/C1=C/c1cccs1
inactive: outcome [23] | outcome [24] | outcome [25] | outcome [26]

Cc1c(Cl)cccc1NC(=S)N1CC2CC(C1)c1cccc(=O)n1C2 (centres undefined)
inactive: outcome [23] | outcome [24] | outcome [26]

Source: PubChem BioAssay
